Experimental data from a collection of fitness landscapes (doi:10.1126/science.1257360).
In all, about 140,000 sequences were measured (“enrichment ratio after two sorts for PhoP signalling”: median about 0, highest 2% from about 11 on). Shown is part of a subset that was picked to be rich in the highest values.

B1: PhoQ; a variant is named by its letters at X, in order, P23837 (parent)
chain: MKKLLRLFFPLSLRVRFLLATAAVVLVLSLAYGMVALIGYSVSFDKTTFRLLRGESNLFYTLAKWENNKLHVELPENIDKQSPTMTLIYDENGQLLWAQRDVPWLMKMIQPDWLKSNGFHEIEADVNDTSLLLSGDHSIQQQLQEVREDDDDAEMTHSVAVNVYPATSRMPKLTIVVVDTIPVELKSSYMVWSWFIYVLSANLLLVIPLLWVAAWWSLRPIEALAKEVRELEEHNRELLNPATTRELTSLVRNLNRLLKSERERYDKYRTTLTDLTHSLKTPLXXLQXXLRSLRSEKMSVSDAEPVMLEQISRISQQIGYYLHRASMRGGTLLSRELHPVAPLLDNLTSALNKVYQRKGVNISLDISPEISFVGEQNDFVEVMGNVLDNACKYCLEFVEISARQTDEHLYIVVEDDGPGIPLSKREVIFDRGQRVDTLRPGQGVGLAVAREITEQYEGKIVAGESMLGGARMEVIFGRQHSAPKDE

Variants of: B1
Assay: enrichment ratio after two sorts for PhoP signalling (ratio (wild type AVST 3.29)); higher = more functional
Details: with PhoP (E. coli)

Variant	enrichment ratio
RLRM	≤ 0.25
RGTH	≤ 0.25
YTEG	≤ 0.25
YVMY	≤ 0.25
DNCH	≤ 0.25
GTCF	1.25
MCSA	≤ 0.25
FSEL	≤ 0.25
ANAI	30.1
ANCS	2.95
GNAI	7.21
EQHH	≤ 0.25
FSLL	13.5
FCLL	10.7
TSLL	14
NRLL	≤ 0.25
MSLL	13.3
KSLL	≤ 0.25
YSLL	11.4
QFLL	≤ 0.25
QPLL	≤ 0.25
FQLL	5.35
NSLL	3.55
MSLT	4.06

Variant	enrichment ratio
TRIL	5.95
WDTG	≤ 0.25
RKRR	≤ 0.25
VQAF	≤ 0.25
TDFE	≤ 0.25
NRKC	≤ 0.25
KMVF	≤ 0.25
SSLL	19.9
SYLL	0.392
SILL	1.4
YTGV	≤ 0.25
KYGV	≤ 0.25
QEGV	≤ 0.25
SEGV	11.7
STGV	13.4
TMHV	0.946
TMGV	12.1
KCGV	≤ 0.25
SRGV	≤ 0.25
FHNP	≤ 0.25
WDYS	≤ 0.25
LVGT	≤ 0.25
RDTF	≤ 0.25
VQAH	≤ 0.25

Variant	enrichment ratio
PCAG	≤ 0.25
LCRQ	≤ 0.25
YPYC	≤ 0.25
TLKH	≤ 0.25
SHQH	≤ 0.25
NHQH	≤ 0.25
THQH	23.5
TLQH	21.1
KSQH	≤ 0.25
RRNN	≤ 0.25
TVNT	8.93
AHNM	5.49
NMYM	≤ 0.25
TQPV	≤ 0.25
MGWN	18.9
MGNT	≤ 0.25
MKAQ	≤ 0.25
MGAQ	18.9
MGAT	18.8
MGAN	12.6
TGAN	2.47
MGKR	≤ 0.25
MGLT	5.67
MGDN	≤ 0.25

Variant	enrichment ratio
MGNL	≤ 0.25
QRAQ	≤ 0.25
REVQ	≤ 0.25
RQWC	≤ 0.25
SLFD	≤ 0.25
VERW	≤ 0.25
LTMP	≤ 0.25
VRTD	≤ 0.25
TDMT	10.8
QVFF	≤ 0.25
MIFN	11
MTFN	16.9
TGFN	≤ 0.25
YTFN	≤ 0.25
MGCS	6.13
MGAG	1.81
MGFN	11.6
MGAI	16.1
MKFN	≤ 0.25
QLDR	≤ 0.25
GINV	≤ 0.25
SIAD	7.06
YITI	≤ 0.25
YTPA	≤ 0.25

Variant	enrichment ratio
PENS	≤ 0.25
SNDM	≤ 0.25
YEQP	≤ 0.25
FTCV	0.528
YEES	≤ 0.25
FTCQ	7.15
YECC	56.2
YECS	14.8
YECK	≤ 0.25
YECQ	30.7
YECH	6.45
FTCC	≤ 0.25
YECI	0.32
YECV	22.8
PGAC	≤ 0.25
FIVG	≤ 0.25
QDLS	≤ 0.25
PSLG	≤ 0.25
KSLG	≤ 0.25
SSLG	16.1
TSLG	14.5
SRLG	≤ 0.25
SILG	8.57
YYHP	≤ 0.25

Variant	enrichment ratio
DLTQ	≤ 0.25
ANPT	≤ 0.25
TAMM	2.2
IPMM	≤ 0.25
GAMM	14.4
IGWM	≤ 0.25
HIMM	≤ 0.25
VAMM	12.8
VHMM	≤ 0.25
IQMM	≤ 0.25
ITMM	17.7
IGMM	18.5
VLMM	≤ 0.25
IGGM	≤ 0.25
MRMA	≤ 0.25
HQRH	≤ 0.25
GEDN	≤ 0.25
YNEG	≤ 0.25
KEMR	≤ 0.25
WIRK	≤ 0.25
EEFA	≤ 0.25
YYMT	≤ 0.25
TQCW	0.964
PSYG	≤ 0.25

Variant	enrichment ratio
EPIL	≤ 0.25
KAMM	≤ 0.25
LAMM	14.3
LLMM	≤ 0.25
IAMM	13.5
LTMM	2.28
ISMM	5.78
MTSV	0.634
QRSV	≤ 0.25
MESV	24.5
IESV	≤ 0.25
TESV	26.1
ARSV	≤ 0.25
MDSV	≤ 0.25
AHSV	≤ 0.25
QESV	29.9
AESV	14.8
NESV	≤ 0.25
QPSV	≤ 0.25
MKSV	≤ 0.25
IVVM	≤ 0.25
GAFT	≤ 0.25
TQPA	≤ 0.25
WQTI	≤ 0.25

Variant	enrichment ratio
MSAY	7.95
NSEQ	≤ 0.25
TQME	17.2
IQME	≤ 0.25
TQMY	12.5
WQME	≤ 0.25
FQMY	≤ 0.25
NQMY	≤ 0.25
KHFI	≤ 0.25
MHHY	≤ 0.25
RLFV	≤ 0.25
ACHF	≤ 0.25
AWVF	≤ 0.25
ALVF	0.451
ATVF	16.1
ACVF	11.9
YTVF	0.29
LWTN	≤ 0.25
FKQC	≤ 0.25
IVWE	≤ 0.25
GEIY	23
GEIC	45.3
GNIY	≤ 0.25
GNIS	5.86

Variant	enrichment ratio
GEFC	≤ 0.25
GGIY	2.45
GEIS	20.8
GEIV	8.51
GERC	≤ 0.25
IKLA	≤ 0.25
LNNT	≤ 0.25
FNGW	≤ 0.25
YVPF	≤ 0.25
LTCT	≤ 0.25
FKRE	≤ 0.25
TTCA	9.39
LPWS	≤ 0.25
GDTH	≤ 0.25
LVNA	≤ 0.25
HQNP	≤ 0.25
ANKA	≤ 0.25
ANKK	≤ 0.25
ANMT	12.2
AIAT	19.3
NQMT	≤ 0.25
AQMI	≤ 0.25
AQMT	23.8
AKMT	52.1

Variant	enrichment ratio
KKAT	≤ 0.25
TKMT	6.64
AKAT	3.68
MEMT	≤ 0.25
FGIN	≤ 0.25
RFYE	≤ 0.25
FYWY	≤ 0.25
ITNK	≤ 0.25
QYEG	≤ 0.25
HPNG	≤ 0.25
WHVS	≤ 0.25
TMMI	0.351
WHFQ	1.98
DQQP	≤ 0.25
FHPL	≤ 0.25
LVAW	0.304
VHMT	≤ 0.25
AIMT	22.8
ATMT	≤ 0.25
KKAR	≤ 0.25
AKAR	≤ 0.25
AIAR	19.7
SVWQ	≤ 0.25
KVQS	≤ 0.25

Variant	enrichment ratio
MKFM	≤ 0.25
MIFM	15.8
MTFM	17.1
GTFM	≤ 0.25
KAFM	≤ 0.25
YTFM	≤ 0.25
MAFM	14.7
NAFM	≤ 0.25
MIGM	2.52
DKSF	≤ 0.25
TGQA	3.89
FELW	≤ 0.25
SMGH	1.91
SMNL	2.56
SMKH	≤ 0.25
SMQN	≤ 0.25
SMTH	4.57
SMQH	14.9
SMMH	15.6
SMMV	17.9
SMMN	19.5
SMIV	≤ 0.25
SMPV	≤ 0.25
SMWH	≤ 0.25

Variant	enrichment ratio
NSPY	≤ 0.25
PHRW	≤ 0.25
NLYI	≤ 0.25
HIPQ	≤ 0.25
SEHH	≤ 0.25
NIQH	≤ 0.25
NTWT	≤ 0.25
PEAN	≤ 0.25
VIAY	≤ 0.25
PFVI	≤ 0.25
GNDM	≤ 0.25
GENQ	≤ 0.25
SMMS	14.6
DMMC	≤ 0.25
SMMW	≤ 0.25
SMFC	≤ 0.25
SMMI	5.18
SMMC	16.1
DVQM	≤ 0.25
PNYR	≤ 0.25
AGHK	≤ 0.25
HLLG	≤ 0.25
ADLI	16.8
APLI	0.336

Variant	enrichment ratio
TDLI	16.1
AADK	≤ 0.25
AILI	1.77
AHLI	4.17
KDLI	≤ 0.25
ADLA	0.619
ADLT	11.3
AALI	11.9
FDLI	≤ 0.25
AILT	6.15
WYQF	≤ 0.25
EELG	≤ 0.25
IKSA	≤ 0.25
AVVT	0.37
QMRR	≤ 0.25
ILWV	≤ 0.25
GWVK	≤ 0.25
ANLI	23.1
AYLI	0.332
ANDK	≤ 0.25
